Laboratory results from ChEMBL document CHEMBL3433997, “St. Jude Leishmania screening dataset” (2016).
Values joined by “and” are separate entries in the source; they are usually repeats but may differ in a detail not shown here. Identical values can stand only once.

Assays:
Format in all cases: functional
[1] = target: Solute carrier family 2, facilitated glucose transporter member 1 (Homo sapiens) (UniProt P11166); test: ST_JUDE_LEISH: Cytotoxicity at 2uM final concentration against transgenic Leishmania Mexicana promastigotes LmGLUT1 that are glucose transport deficient and complemented with the human glucose transporter GLUT1. Activity is measured by DNA content using SYBR green in vitro
[2] = target: Hexose transporter 1 (Plasmodium falciparum) (UniProt O97467); test: ST_JUDE_LEISH: Cytotoxicity at 2uM final concentration against transgenic Leishmania Mexicana promastigotes LmPfHT that are glucose transport deficient and complemented with the Plasmodium falciparum hexose transporter. Activity is measured by DNA content using SYBR green in vitro
[3] = target: Glucose transporter (Leishmania mexicana) (UniProt O61059); test: ST_JUDE_LEISH: Cytotoxicity at 2uM final concentration against transgenic Leishmania Mexicana promastigotes LmGT2 that are glucose transport deficient and complemented with the L. Mexicana glucose transporter 2. Activity is measured by DNA content using SYBR green in vitro

Chain of Solute carrier family 2, facilitated glucose transporter member 1 (Homo sapiens) (P11166 whole entry): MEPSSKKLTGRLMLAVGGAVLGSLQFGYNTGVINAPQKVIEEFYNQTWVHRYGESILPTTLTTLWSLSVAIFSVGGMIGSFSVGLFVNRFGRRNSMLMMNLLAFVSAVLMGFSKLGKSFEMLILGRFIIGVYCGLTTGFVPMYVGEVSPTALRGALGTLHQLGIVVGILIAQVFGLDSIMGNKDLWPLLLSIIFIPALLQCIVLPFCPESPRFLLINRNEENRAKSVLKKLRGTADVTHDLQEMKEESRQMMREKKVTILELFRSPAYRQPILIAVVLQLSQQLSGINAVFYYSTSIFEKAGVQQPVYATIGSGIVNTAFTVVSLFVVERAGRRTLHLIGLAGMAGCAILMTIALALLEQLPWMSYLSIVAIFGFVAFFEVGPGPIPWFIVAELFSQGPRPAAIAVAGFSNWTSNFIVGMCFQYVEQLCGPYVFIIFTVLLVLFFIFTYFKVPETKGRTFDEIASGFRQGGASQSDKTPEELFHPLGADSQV

SMILES | inhibition [1] | inhibition [2] | inhibition [3]
CCC(C)CN1CCC(N(C)c2cc(NC(=O)c3cccc(C)c3)ccn2)CC1 (stereo not drawn) | -1.69% | 1.14% | -0.14%
O=C(/C=C/c1cc(C(F)(F)F)ccc1F)NC1CCC(CN2CCC(c3c[nH]c4ccccc34)CC2)CC1 (stereo not drawn) | 6.52% | 5.67% | 6.74%
CCc1nc(N)nc(N)c1-c1cccc(Cl)c1 | 2.71% | 2.32% | 3.02%
CC(=O)Nc1ccc2[nH]cc(C3CCN(CC4CCN(C(=O)/C=C/c5ccc(Cl)c(Cl)c5)CC4)CC3)c2c1 | 0.82% | -0.9% | 3.23%
CC(Cc1ccc(NC(=O)[C@@H](C)NCCc2cccc(Cl)c2)cc1)NCCc1cccc(Cl)c1 (stereo partly drawn) | 0.67% | 2.55% | 2.1%
CC[C@H]1CN2CC[C@H]1C[C@H]2[C@H](O)c1ccnc2ccc(OC)cc12 | -0.16% | 0.87% | 0.32%
Cc1ccc(CC(C)NC[C@H](O)c2cccc(Cl)c2)cc1 (stereo partly drawn) | 1.71% and 1.19% | 0.19% and 1.01% | 1.47% and 1.06%
COC(=O)/C=C/c1ccc(CC(C)NCC(O)c2cccc(Cl)c2)cc1 (stereo not drawn) | -0.32% | -0.19% | -0.96%
Cc1ccc2[nH]cc(C3CCN(CC4CCC(NC(=O)/C=C/c5ccc(Cl)c(Cl)c5)CC4)CC3)c2c1 (stereo not drawn) | 4.11% and 12% | 3.18% and 11.1% | -1.76% and 10.5%
CCC1CN2CCc3cc(OC)c(OC)cc3C2CC1CC1NCCc2cc(OC)c(OC)cc21 (stereo not drawn) | 96.6% | 96% | 93.1%
Cc1[nH]c2ccccc2c1C1=CCN(CCCCC2(C)C(=O)Nc3cccc(F)c32)CC1 (stereo not drawn) | 0.46% | -0.62% | 0.65%
CCOc1ccc(Br)cc1/C=C/C(=O)Nc1ccc2c(c1)C1CCC2N1C (stereo not drawn) | 2.58% | 0.43% | 3.45%
COCCNCc1ccc(-c2ccc(CN(C(=O)Nc3ccccc3)C3CCN(Cc4ccccc4)CC3)cc2)cc1 | 7.17% | 4.93% | 5.08%
Cc1cc(C(=O)NC2CCN(CC3(c4ccc(Cl)cc4)CCC3)CC2)on1 | 0.83% | -0.05% | 0.13%
O=C(/C=C/c1ccc(Cl)c(Cl)c1)NCC1CCC(CN2CCC(c3c[nH]c4ccccc34)CC2)CC1 (stereo not drawn) | 2.37% | -3.01% | 1.76%
O=[N+]([O-])c1ccc(Oc2c(Cl)cc(S(=O)(=O)N3CCC(CN4CCC(c5c[nH]c6ccccc56)CC4)CC3)cc2Cl)c(Cl)c1 | 1.89% | 0.25% | 3.15%
CCC1=C[C@@H]2CN(C1)Cc1c([nH]c3ccccc13)[C@@](C(=O)OC)(c1cc3c(cc1OC)N(C)[C@H]1[C@@](O)(C(=O)OC)[C@H](O)[C@]4(CC)C=CCN5CC[C@]31[C@@H]54)C2 | 2.2% | 4.15% | 2.69%
Cc1cc(N)nc2cc(CNCCc3ccccc3Br)ccc12 | 0.26% | 0.02% | -0.67%
CCCCCC(C)C(C)c1cc(O)c2c(c1)OC(C)(C)c1cnccc1-2 (stereo not drawn) | -1.41% | 0.7% | -1.32%
COc1cc(/C=C/C(=O)NC2CCC(CN3CCC(c4c[nH]c5ccccc45)CC3)CC2)ccc1O (stereo not drawn) | 0.32% and 3.25% | 1.97% and 2.79% | 1.02% and 1.53%
Cc1cc(CN2CCN(CCOC(c3ccccc3)c3ccccc3)CC2)ccc1O | 16% | 13.2% | 13.6%
CC[C@H]1CN2CC[C@@H]1C[C@@H]2[C@@H](O)c1cc(-c2ccc(F)cc2)nc2ccc(OC)cc12 | 4.08% | 3.07% | 5.29%
CCCCn1c(C)c(C(=O)OCC)c2cc(OC(C)=O)c(Br)cc21 | 1.92% | 1.76% | 3.29%
CN(c1cc(NC(=O)c2ccc(F)cc2)ccn1)C1CCN(Cc2cccc(F)c2)CC1 | 2.51% | 6.07% | 3.83%

SMILES | inhibition [1] | inhibition [2] | inhibition [3]
COc1cc(C(=O)NC2CCC(CN3CCC(c4c[nH]c5ccccc45)CC3)CC2)cc(Cl)n1 (stereo not drawn) | 1.3% | -0.71% | 2.31%
O=C(/C=C/c1cc(F)c(F)cc1F)N1CCC(CN2CCC(c3c[nH]c4ccccc34)CC2)CC1 | 0.47% | 1.36% | 0.46%
CC[C@H]1CN2CC[C@H]1C[C@H]2[C@H](O)c1cc(-c2ccc3ccccc3c2)nc2ccc(OC)cc12 | 10% | 4.9% | 3.26%
O=C(/C=C/c1ccccc1O)NC1CCC(CN2CCC(c3c[nH]c4ccccc34)CC2)CC1 (stereo not drawn) | -0.75% and -1.89% | 0.85% and 0.08% | -1.86% and -3.26%
C/C=C1/CN2CC[C@H]1C[C@H]2[C@H](O)c1ccnc2ccc(O)cc12 | -0.31% | -1.31% | -0.61%
CN(c1ccc(NC(=O)CCOc2ccccc2)cc1)C1CCN(Cc2cccc(O)c2)CC1 | 1.64% | -0.45% | -0.97%
CC[C@H]1CN2CC[C@H]1C[C@H]2[C@H](O)c1cc(/C=C/c2ccccc2)nc2ccc(OC)cc12 | 0.9% | -0.83% | -0.2%
CCCCOC(C(=O)OCC1CCCN1C)(c1ccccc1)c1ccccc1 (stereo not drawn) | -0.11% | 1.91% | 2.05%
Cc1ccc(/C=C/C(=O)NC2CCC(CN3CCC(c4c[nH]c5ccccc45)CC3)CC2)cc1C (stereo not drawn) | 3.87% and 0.74% | 3.35% and 0.58% | -0.3% and -2.39%
CC1(C)N=C(N)N=C(N)N1c1ccc([N+](=O)[O-])cc1 | 9.35% | 8.47% | 7.22%
CCCCCCCCNCC(O)c1ccc(Cl)c(Cl)c1 (stereo not drawn) | 2.51% | 3.44% | 1.24%
COCC(=O)N(Cc1cccc(-c2ccc(CNCCc3ccccc3)cc2)c1)C1CCN(Cc2ccccc2)CC1 | 3.83% | 5.42% | 2.98%
O=C(NC1CCC(CN2CCC(c3c[nH]c4ccccc34)CC2)CC1)c1cc(-c2ccc(F)cc2F)ccc1O (stereo not drawn) | 0.76% | 0.13% | 0.42%
CN1CCC(COC(=O)C(O)(c2ccccc2)c2ccccc2)C1 (stereo not drawn) | 2.1% | -0.69% | -0.38%
Cc1c(C)c2c(c(C)c1O)CC[C@](C)(C(=O)NC1CCC(CN3CCC(c4c[nH]c5ccccc45)CC3)CC1)O2 (stereo partly drawn) | -0.89% and 2.73% | 2.05% and 2.37% | -1.4% and -1.2%
CCC(C)CN1CCC(N(C)c2cc(NC(=O)c3ccc(F)cc3)ccn2)CC1 (stereo not drawn) | -0.37% | 0.64% | 2.38%
COC(=O)c1ccc(CC(C)NCC(O)c2cc(Cl)c(N)c(Cl)c2)cc1 (stereo not drawn) | 1.96% | 2.46% | 2.16%
COc1cccc(C(=O)C2CC2CN2CC=C(c3c[nH]c4cccc(Br)c34)CC2)c1 (stereo not drawn) | 1.59% | 1.08% | -0.34%
CN(c1cc(NC(=O)c2cccs2)ccn1)C1CCN(Cc2ccccc2)CC1 | 0.59% | 3.13% | 2.09%
COc1nc(N)ncc1C(=O)NC1CN2CCC1CC2 (stereo not drawn) | 7.43% | 6.98% | 7.08%
COc1ccc(CC(C)NCC(O)c2ccc(Cl)c(Cl)c2)cc1 (stereo not drawn) | 0.41% | -0.07% | -2.6%
COC(=O)c1ccc(CC(C)NCC(O)c2cccc(OC(F)(F)F)c2)cc1 (stereo not drawn) | 0.35% | 1.5% | 1.7%
COc1ccc(OC)c(C(O)CNC(C)C)c1 (stereo not drawn) | 1.92% | 2.47% | 0.42%
CCCCCCCc1cc(=O)c2ccccc2[nH]1 | 12.7% | 3.61% | 1.21%

SMILES | inhibition [1] | inhibition [2] | inhibition [3]
O=C(C=Cc1ccccc1C(F)(F)F)NC1CCC(CN2CCC(c3c[nH]c4ccccc34)CC2)CC1 (stereo not drawn) | 8.82% and 9.04% | 5.1% and 5.78% | 5.23% and 4.7%
O=C(C=Cc1ccc(F)c(Br)c1)NC1CCC(CN2CCC(c3c[nH]c4ccccc34)CC2)CC1 (stereo not drawn) | 0.26% and 5.78% | -0.2% and 4.24% | -1.48% and 3.84%
O=C(/C=C/c1ccc(Cl)c(Cl)c1)NC1CCC(CN2CCC(c3c[nH]c4cc(O)ccc34)CC2)CC1 (stereo not drawn) | 3.03% | 0.88% | -0.33%
Cc1ccc(C[C@@H](C)NC[C@H](O)c2cccc(C(F)(F)F)c2)cc1 | 3.18% | 3.1% | 2.92%
O=C(/C=C/c1ccc(Cl)c(Cl)c1)NC1CCC(CN2CCC(c3c[nH]c4cc(C(F)(F)F)ccc34)CC2)CC1 (stereo not drawn) | 6.9% and 1.89% | 4.9% and -0.14% | 12.7% and 2.07%
C/C=C1/CN2CC[C@H]1C[C@H]2[C@H](O)c1ccnc2ccc(OC)cc12 | -0.87% | -2.22% | 2.08%
CC[C@H]1CN2CC[C@H]1C[C@H]2[C@H](O)c1cc(-c2ccc(Cl)c(Cl)c2)nc2ccc(OC)cc12 | 12.6% | 9.65% | 9.4%
Oc1ccc(CN2CCN(CCOC(c3ccccc3)c3ccccc3)CC2)cc1Cl | 0.53% | 3.98% | -1.69%
Cc1ccc(CC(C)NCC(O)c2cccc([N+](=O)[O-])c2)cc1 (stereo not drawn) | 0.3% | -0.33% | 1.06%
CCC1(C)CC(CCNCc2ccccc2O)(c2ccc(F)cc2)CCO1 (stereo not drawn) | 0.23% | 1.85% | -0.21%
Cc1[nH]c2ccccc2c1C1=CCN(CCCCC2(C)C(=O)Nc3ccccc32)CC1 (stereo not drawn) | 2.98% | 2.07% | -0.37%
Cc1ccc(CC(C)NCC(O)c2cccc(C(F)(F)F)c2)cc1 (stereo not drawn) | 1.64% and 2.89% | 4.33% and 0.46% | 1.68% and 0.49%
CC[C@H]1CN2CC[C@H]1C[C@H]2[C@H](O)c1cc(N2CCCC(CO)C2)nc2ccc(OC)cc12 (stereo partly drawn) | 2.62% | 1.73% | 0.11%
COC(=O)c1ccc(CC(C)NCC(O)c2ccc(Cl)c(Cl)c2)cc1 (stereo not drawn) | 6.46% | 3.9% | 5.96%
CN1CCC(N(C)c2nccc(N3CCN(Cc4cncn4Cc4ccccc4)CC3)n2)CC1 | 12.8% | 12.8% | 10.8%
O=C(/C=C/c1c(Cl)cccc1Cl)NC1CCC(CN2CCC(c3c[nH]c4ccccc34)CC2)CC1 (stereo not drawn) | 5.03% and 4.85% | 12.9% and 2.55% | 6.66% and 4.94%
COc1ccc(F)cc1-c1csc(N(c2ccc(F)cc2)C2CCNCC2)n1 | 1.56% | 0.21% | 0.05%
CN(C)c1cccc(NC(=O)NC2N=C(c3ccccc3)c3ccccc3N(CC(=O)N(C)c3ccccc3)C2=O)c1 (stereo not drawn) | 6.38% | 4.22% | 2.42%
CN(c1cc(NC(=O)c2ccccc2)ccn1)C1CCN(Cc2cccc(F)c2)CC1 | 1.23% | 4.2% | 2.33%
COC(=O)c1ccc(CC(C)NCC(O)c2ccccc2Cl)cc1 (stereo not drawn) | 0.96% | 0.22% | 1.21%
COc1cccc(CCNC(C)Cc2ccc(OCCCCOc3ccccc3)cc2)c1 (stereo not drawn) | 95% | 96.3% | 101%
CCN(CC)CCN1C(=O)C(O)(c2ccccc2Cl)c2c1cc(C#N)cc2C(F)(F)F (stereo not drawn) | 2.9% | 2.02% | 4.08%
COc1ccc(OC)c(CNCC(O)c2cc(C(F)(F)F)cc(C(F)(F)F)c2)c1 (stereo not drawn) | 5.31% | 6.21% | 3.49%
